SNCA expr inh = SNCA gene expression inhibition. 0.17% of 140,000 active. Potency, µM (titrated, usually from 57.2 µM), usual class: inhibitors. AID 1671194. HEK-293 SNCA-luciferase knock-in, luminescence, 24 h; also: nearly all actives have a fitted effect of over 45% in size
IP6K1 inh = inhibitors of human IP6K1; Q92551; IP6K1 kinase, ADP-Glo luminescence, 2 h; stronger effect = lower value; activity change, % (series mostly up to about 58 µM); 0.81% of 140,000 active; in the data active = activity change below about -25%
Target sequence (Q92551 whole entry, looked up): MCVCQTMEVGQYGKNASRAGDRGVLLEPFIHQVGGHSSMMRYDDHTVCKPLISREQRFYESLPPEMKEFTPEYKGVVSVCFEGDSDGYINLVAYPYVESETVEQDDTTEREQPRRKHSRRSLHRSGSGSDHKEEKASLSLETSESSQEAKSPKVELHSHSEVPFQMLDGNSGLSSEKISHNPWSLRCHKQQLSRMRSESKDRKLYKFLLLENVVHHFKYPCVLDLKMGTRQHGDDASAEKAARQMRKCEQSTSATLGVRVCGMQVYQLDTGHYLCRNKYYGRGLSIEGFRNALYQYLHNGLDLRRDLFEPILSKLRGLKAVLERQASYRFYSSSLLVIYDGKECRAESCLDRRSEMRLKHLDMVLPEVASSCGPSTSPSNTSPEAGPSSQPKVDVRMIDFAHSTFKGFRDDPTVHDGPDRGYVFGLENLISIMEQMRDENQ
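ADP-Glo luminescence measures ADP made by human IP6K1 during a 2 h RT reaction with ATP/IP6 (mix at 1.3 mM/130 uM); top library doses 57.5 and 19.1 uM final.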
SNCA viab count = reduces viability of HEK-293 SNCA reporter cells. HEK-293-SNCA-luc viability, GF-AFC fluorescence, 24 h. Potency, µM (doses to about 57.1 µM), usual class: cytotoxic. 0.12% of 150,000 active. AID 1671193; also: nearly all actives have a fitted effect of over 30% in size
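Cytotoxicity counterscreen: after 24 h compound treatment of genome-edited SNCA-luciferase HEK-293 cells, live-cell protease substrate GF-AFC read by fluorescence after 30 min; activity scaled between DMSO (0%) and medium-only (-100%), curves Hill-fitted.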
KDM5B inhibitor = inhibitors of human KDM5B histone demethylase. Q9UGL1. KDM5B demethylase, FDH-coupled NADH fluorescence (FDH is formaldehyde dehydrogenase). Potency, µM (highest dose often 57.7 µM), usual class: inhibitors. 2.6% of 220,000 active; also: nearly all actives have a fitted effect of over 70% in size
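Compound dilutions met 200 nM (final) KDM5BΔAP for 10 min at room temperature before substrate addition. The substrate mix held 12.5 µM H3K4me3 with cofactors 25 µM α-ketoglutarate and 50 µM Fe²⁺. NADH signal gain over 30 min defined activity.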
Each line names hits and unclear results; the compound was inactive in the other large screens; ! = a repeat was not active. A selection: hits, their analogues and other compounds. The true share with any hit is near 3%. Unless noted, calls follow the shape of the dose curve; as a rule, active = well fitted curve in the direction sought with a large enough effect; inconclusive = small, poorly fitted or top-dose-only effect, or another doubt; inactive = no such curve, though single readings can be large; an effect the other way counts as inactive or inconclusive.

CCCNc1cc(N2CCC(CCC(=O)NCc3ccccc3Cl)CC2)ncn1	SNCA expr inh 2.82µM
O=C1COc2ccc(-c3ccoc3)nc2CN1Cc1ccccc1	SNCA expr inh inconclusive, SNCA viab count inconclusive, KDM5B inhibitor 32µM
Cc1ccc(-c2ccc3nnc(CNC(=O)c4ccco4)n3n2)cc1	KDM5B inhibitor 31.6µM
CC(C)(C)C(O)CN1CCC(=O)N(Cc2ccccc2)Cc2sccc21 (stereo unspecified)	none (no result: SNCA expr inh, SNCA viab count, KDM5B inhibitor)
O=C(NCc1ccco1)N1CCc2nc3cc(-c4ccccc4Cl)[nH]n3c(=O)c2C1	SNCA expr inh inconclusive, KDM5B inhibitor 14.1µM
CCc1[nH]c2c(CNC(=O)C3(C)CCCCO3)cc(F)cc2c1C (stereo unspecified)	KDM5B inhibitor 20µM
CCn1ccnc1CN(C)C(=O)c1cc(-c2cnc(N)nc2)nc2c(C)cccc12	KDM5B inhibitor 28.2µM
CCNc1cc(N2CCC(CCC(=O)N3CCOCC3)CC2)ncn1	SNCA expr inh inconclusive
CSc1ccc(CNC(=O)c2cc3c(=O)[nH]c(C)cn3n2)cc1	none
COc1ccc(-c2cc3nc4c(c(=O)n3[nH]2)CN(C(=O)CCCc2nc3ccccc3s2)CC4)cc1	SNCA expr inh inconclusive, KDM5B inhibitor 31.6µM
O=C(NCc1nnc2cc(-c3nc(C4CC4)no3)ccn12)c1nccc2ccccc12	KDM5B inhibitor 28.2µM
O=C(NCC(F)F)C1CCN(C(=O)c2ccc(-c3cccs3)cc2)CC1	none (no result: SNCA expr inh, SNCA viab count, KDM5B inhibitor)
O=[S+]([O-])(c1cccs1)N1CCN(Cc2ccccc2-c2ccccc2F)CC1	none (no result: KDM5B inhibitor)
O=C(NCC1(O)CCCNCC1)c1ccc(-n2cnnc2)cc1 (stereo unspecified)	none
COc1cccc(CC(=O)N[C@@H]2CN(c3ncccn3)C[C@H]2CO)c1	KDM5B inhibitor 25µM
CN(C)C[C@@H]1CN(c2ncccn2)C[C@H]1NC(=O)Cc1ccccc1F	KDM5B inhibitor 32µM
Cn1cccc1CN1CCC(N2CCOC2=O)CC1	KDM5B inhibitor 89.1µM
Cc1c(-c2ccccc2F)[nH]c2ccc(CNC(=O)CCN3CCCO3)cc12	KDM5B inhibitor 25µM
O=C(c1ccc(N2CC3CC(C2)[C@H]2CCCC(=O)N2C3)nc1)N1CCC(Cc2ccccc2)CC1 (stereo partly specified)	SNCA viab count inconclusive, KDM5B inhibitor 32µM
CCOC(=O)NC1CCCN(Cc2cccc(-c3ccc(C)c(Cl)c3)c2)C1 (stereo unspecified)	none (no result: KDM5B inhibitor)
COc1ccc(CCC(=O)N2CCC(Cc3nc(C4CC4)n[nH]3)CC2)cc1	KDM5B inhibitor 20µM
CCOC(=O)C1CCCN(C(=O)c2ccc3oc(-c4ccncc4)nc3c2)C1 (stereo unspecified)	none (no result: KDM5B inhibitor)
O=C(NCCc1ccc(Cl)cc1)C1CCCN(c2nccc(Nc3ccccc3F)n2)C1 (stereo unspecified)	none (no result: KDM5B inhibitor)
Cn1ncc2c(C(=O)Nc3cccc(F)c3)cc(-c3ccccc3C(F)(F)F)nc21	none (no result: SNCA expr inh, SNCA viab count, KDM5B inhibitor)
COc1cccc(-c2noc(-c3ccc(N4CCCC(CO)C4)nc3)n2)c1OC (stereo unspecified)	KDM5B inhibitor 32µM
CCNC(=O)c1cccnc1OC1CCN(Cc2ccccn2)C1 (stereo unspecified)	KDM5B inhibitor 20µM
Cc1cccc(-n2nc(-c3c(C)nc4scc(CC(=O)N5CCOCC5)n4c3=O)cc2C)c1	KDM5B inhibitor 28.2µM
COCCn1cc2c3c(cccc31)CN(C(=O)c1cccc(C(F)(F)F)c1)CC2	SNCA expr inh inconclusive, SNCA viab count inconclusive, KDM5B inhibitor 28.2µM
Cc1ccccc1-c1ccc2c(n1)CN(Cc1ccccc1)C(=O)CO2	none
Cc1ccc(-c2nc(-c3nnn4c3COC(c3ccccc3Cl)C4)no2)cc1 (stereo unspecified)	KDM5B inhibitor inconclusive
Cc1ccc(-c2noc([C@@H]3C[C@H](NS(=O)(=O)c4ccc(Cl)cc4)CN3C)n2)cc1	KDM5B inhibitor inconclusive
Cc1ccc(NC(=O)c2ccc(CN3CC[C@H](N(C)C)C3)c(C(F)(F)F)c2)cc1Nc1nccc(-c2cncnc2)n1	none (no result: SNCA expr inh, KDM5B inhibitor)
Cc1noc(-c2ccn3c(CNC(=O)COc4ccccc4)nnc3c2)n1	KDM5B inhibitor 13µM
Cc1ccc(-c2ccc3nnc(CNC(=O)c4cc(F)ccc4F)n3n2)cc1	KDM5B inhibitor 25µM
NC(=O)[C@@H]1CN(C(=O)c2cccc3c2OC(F)(F)O3)[C@H]2c3ccccc3O[C@@H]12	none (no result: SNCA expr inh, SNCA viab count, KDM5B inhibitor)
c1cc(-c2cc3c(ccn3Cc3ccncc3)c(N3CCOCC3)n2)c2[nH]ncc2c1	SNCA expr inh inconclusive, KDM5B inhibitor 25.1µM
O=C(O)CCn1ncc2cc(OCC3CCN(c4ncccn4)CC3)ccc21	KDM5B inhibitor inconclusive
O=C(NCc1nnc2cc(-c3nc(C4CC4)no3)ccn12)c1cccnc1	KDM5B inhibitor 28.2µM
CC(C)c1nc(-c2ccc(OC3CCN(C(=O)c4ccoc4)C3)cc2)no1 (stereo unspecified)	none (no result: KDM5B inhibitor)
COc1ccc2cc(C(=O)N3CCc4nn(C)c(=O)n4CC3)[nH]c2c1	SNCA viab count inconclusive, KDM5B inhibitor 25µM
O=C(c1ccc(Cl)nc1)N1CCC2(CC1)CC(c1cccc(C(F)(F)F)c1)=NO2	none (no result: SNCA expr inh, SNCA viab count, KDM5B inhibitor)
CC(=O)N1CCN(C(=O)C[C@@H]2C[C@@H](C(C)C)[C@H](CC#N)C=C2C)CC1	none
Nc1nc2c(ncn2COC(CO)CO)c(=O)[nH]1	SNCA expr inh 0.0857µM! (no result: KDM5B inhibitor)
CCc1noc(-c2cccn3c(CNC(=O)Cc4c[nH]c5ccccc45)nnc23)n1	KDM5B inhibitor inconclusive
CC(C)C(NC(=O)c1ccccn1)C(=O)O (stereo unspecified)	none (no result: SNCA expr inh, IP6K1 inh, SNCA viab count)
Cc1ccc(Nc2ccnc(N3CCC(C(=O)NCC4CCCO4)CC3)n2)cc1 (stereo unspecified)	none (no result: KDM5B inhibitor)
O=C(NCc1cccc(F)c1)N1CCc2nc3cc(-c4ccccc4)[nH]n3c(=O)c2C1	SNCA expr inh inconclusive, KDM5B inhibitor 12.6µM
COc1ccc(-c2nccc3c(=O)cc(N4CCN(C)CC4)oc23)cn1	KDM5B inhibitor 31.6µM
COc1ccc(-c2ccc3nnc(CNC(=O)COc4ccccc4)n3n2)cc1	KDM5B inhibitor 28.2µM
O=C1CCN(CC(O)C(F)(F)F)c2ccccc2CN1Cc1ccccc1 (stereo unspecified)	none (no result: SNCA expr inh, SNCA viab count, KDM5B inhibitor)
O=C(NCc1ccc(F)cc1)c1nc2sccn2c1-c1ccc(C(F)(F)F)cc1	SNCA expr inh inconclusive (no result: KDM5B inhibitor)
CN(C(=O)c1cc(-c2ccccc2C(F)(F)F)nc2c1cnn2C)c1ccccc1	none (no result: SNCA expr inh, SNCA viab count, KDM5B inhibitor)
O=C(N[C@H]1[C@H](O)[C@H](O)C[C@@H]1c1ccc(N2CCOCC2)nc1)c1ccc2c(c1)OCCO2	SNCA viab count inconclusive, KDM5B inhibitor inconclusive
COc1ccc(CN2CC(COc3ccc(OC)cc3)Oc3ncccc3C2=O)cc1 (stereo unspecified)	none (no result: SNCA expr inh, SNCA viab count, KDM5B inhibitor)
CN(C)c1cccc(-c2nccc3c(=O)cc(N(C)C4CCOCC4)oc23)c1	SNCA expr inh inconclusive, KDM5B inhibitor 28µM
CCn1nc(CC(C)C)cc1C(=O)N1C[C@@H](NC(C)=O)[C@H](C(C)C)C1	KDM5B inhibitor 35µM
COc1ccc(-c2cc3nc4c(c(=O)n3[nH]2)CCN(C(=O)COc2ccccc2C)C4)cc1	KDM5B inhibitor 31.6µM
O=C(NCc1cccc(C(F)(F)F)c1)C1CN(C2CCCCC2)C(=O)N1 (stereo unspecified)	none (no result: KDM5B inhibitor)
